# According to PubChem BioAssay:
# Inconclusive results are not listed. The source made the active and inactive calls.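 The calls were made as follows, unless noted: active = viability at or under a set limit in both replicates, limit being median viability minus 3 SD (cut at about 48% in these data, passing the limit was not always enough); inconclusive = at or under the limit in just one replicate; inactive = at or above the limit in both replicates.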
# Tests used:
# [1] = Her2 expression decrease, cell viability multiplex – SKBR3 breast tumor cells, AlphaScreen, ATP viability, primary screen (AID 461;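 active = Her2 level under about 52% in both replicate screens, with viability over 70% of control, limit read from the data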;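 as to Her2 level: lower value means less Her2 protein in the cells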;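 as to viability: percent of carrier control wells set as 100% viability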); details: SKBR3 Her2 protein level, 18-24 h, measured here: SKBR3 viability, ATP luminescence, at 10 µM
# [2] = target: Receptor tyrosine-protein kinase erbB-2 (Homo sapiens) (UniProt P04626); assay: as above; details: 18-24 h, at 10 µM, stronger effect = lower value
# [3] = reduced viability of SK-BR-3 breast cancer cells – cell-based, 24 h, human, pilot screen (AID 572;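 active = viability at or below 10% of carrier control in both of two separate runs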;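 also: compound exposure lasted between 18 and 24 h rather than exactly 24 h; 100% = carrier-treated control wells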); details: SK-BR-3 viability, CellTiter-Glo luminescence, at 10 µM, stronger effect = lower value
# [4] = HUVEC growth inhibition – cell-based, human, primary screen (AID 575;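 active = viability at or below 30% in both replicate assays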;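 also: 100% = median of untreated cell wells with 0.1% DMSO on each plate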); details: HUVEC proliferation, CellTiter-Glo luminescence, 72 h; at 10 µM; stronger effect = lower value
# [5] = H69AR cell proliferation blockers – human, duplicate replicates, primary screen (AID 580); details: H69AR lung tumor cells viability, ATP luminescence, 72 h; at 10 µM; stronger effect = lower value;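 also: 100% = mean luminescence of untreated wells and 0% = no signal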
# [6] = MRP1 drug-resistance reversers in H69AR cells – cell-based, doxorubicin co-treatment, pilot screen (AID 601;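 active = viability loss from added drug above about 55%, and viability with drug at most 40%, in both replicates, limit read from the data, passing the limit was not always enough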); details: CellTiter-Glo, 72 h, at 10 µM; for differential viability (reversal): stronger effect = higher value
# [7] = yeast transport mutant growth inhibition pilot in 384-well plates, post-Golgi transport modulator project (AID 636; in the data active = inhibition above about 31%); details: absorbance 615 nm, about 18 h, stronger effect = higher value
# [8] = growth suppression of yeast trafficking mutant, preliminary HTS, modulators of trafficking downstream of Golgi apparatus project, 1536-format plate, OD 615 nm (AID 637; in the data active = inhibition above about 30%); details: yeast transport mutant growth, absorbance 615 nm, 18 h; stronger effect = higher value
# [9] = S. cerevisiae growth inhibition in permissive medium (OD615), pilot counter-assay for S. cerevisiae lifespan shortening project, permissive growth control (AID 705;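 active = growth inhibition above 25% in both replicates, a cutoff set 3 SD above the mean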); details: OD615, 24 h, at 10 µM, stronger effect = higher value
# [10] = S. cerevisiae growth inhibition in restrictive medium, OD615, pilot screen, restrictive growth control, yeast lifespan reduction project (AID 706;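 active = growth inhibition above a set limit, 3 SD over mean compound inhibition, in both replicates, cut at about 43% in these data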;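 also: modified DeaD lifespan yeast strain shifted to restrictive glucose medium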); details: OD615, 48 h, at 10 µM, stronger effect = higher value
# [11] = doxorubicin toxicity protection in MRP-1 cells – H69AR cells, CellTiter-Glo, duplicate, MRP-1 activator project, pilot screen (AID 807;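 active = viability increase at or above a cutoff of the median across tested compounds plus 3 SD, cut at about 8.5% in these data, passing the limit was not always enough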;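 also: compound pretreatment 18-22 h then 72 h combined with doxorubicin; 0% = doxorubicin alone and 100% = vehicle without doxorubicin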); details: H69AR viability with doxorubicin, CellTiter-Glo luminescence; at 10 µM; stronger effect = higher value
# [12] = viability of HCT116 without oncogenic beta-catenin – human colon tumor cells, pilot screen (AID 823;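 active = cell viability at or below a set limit in both duplicate runs, the limit being the all-compound median minus 4 SD, cut at about 23% in these data, passing the limit was not always enough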;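 also: 0% = wells killed by 20 µM Hyamine and 100% = untreated DMSO cell wells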); details: HCT116 beta-catenin knockout viability, CellTiter-Glo, 60 h; at 10 µM; stronger effect = lower value
# [13] = viability of PTEN-null HCT116 cells – cell-based, HCT116 clonal line, CellTiter-Glo, pilot screen (AID 824;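 active = viability at or below 27.92% in each of two runs, the all-compound median minus 4 SD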;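 also: 0% = 20 µM Hyamine control and 100% = vehicle cell control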); details: HCT116 PTEN-deleted viability, 60 h, at 10 µM, stronger effect = lower value
# [14] = RAM pathway blockade in budding yeast – dse1pr::URA3 reporter, 5-FOA selection, pilot screen (AID 869;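 active = inhibition over a set limit, the all-compound mean plus 3 SD, in both replicate runs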;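 also: 0% = DMSO wells with no growth and 100% = 10 µM 1-NA-PP1 with full growth; RAM network block rescues cells from 5-FOA so hits raise OD615 growth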); details: S. cerevisiae dse1pr::URA3 5-FOA growth, OD615, 2 d; at 10 µM; stronger effect = higher value; strain carries analog-sensitive mutant Cbk1 kinase
# [15] = RAM signaling pathway blockade in yeast – S. cerevisiae, Pdr1DBD-CYC8 efflux-inhibited sensitized strain, primary screen (AID 1298;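 active = RAM network inhibition above 8.4% in each of two replicates, 3 SD over the compound average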;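 also: 0% = DMSO untreated cells without growth and 100% = 10 µM 1-NA-PP1 full growth; higher means more yeast growth rescued from 5-FOA killing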); details: S. cerevisiae cbk1-as DSE1-URA3 strain, 5-FOA growth OD615, 2 d; at 50 µM; stronger effect = higher value
# [16] = H69AR cells + 2 uM doxorubicin, measured here: viability with 2 uM doxorubicin, stronger effect = lower value
# [17] = H69AR cells, compound alone cytotoxicity
# Sequence of Receptor tyrosine-protein kinase erbB-2 (Homo sapiens) (P04626 whole entry, looked up): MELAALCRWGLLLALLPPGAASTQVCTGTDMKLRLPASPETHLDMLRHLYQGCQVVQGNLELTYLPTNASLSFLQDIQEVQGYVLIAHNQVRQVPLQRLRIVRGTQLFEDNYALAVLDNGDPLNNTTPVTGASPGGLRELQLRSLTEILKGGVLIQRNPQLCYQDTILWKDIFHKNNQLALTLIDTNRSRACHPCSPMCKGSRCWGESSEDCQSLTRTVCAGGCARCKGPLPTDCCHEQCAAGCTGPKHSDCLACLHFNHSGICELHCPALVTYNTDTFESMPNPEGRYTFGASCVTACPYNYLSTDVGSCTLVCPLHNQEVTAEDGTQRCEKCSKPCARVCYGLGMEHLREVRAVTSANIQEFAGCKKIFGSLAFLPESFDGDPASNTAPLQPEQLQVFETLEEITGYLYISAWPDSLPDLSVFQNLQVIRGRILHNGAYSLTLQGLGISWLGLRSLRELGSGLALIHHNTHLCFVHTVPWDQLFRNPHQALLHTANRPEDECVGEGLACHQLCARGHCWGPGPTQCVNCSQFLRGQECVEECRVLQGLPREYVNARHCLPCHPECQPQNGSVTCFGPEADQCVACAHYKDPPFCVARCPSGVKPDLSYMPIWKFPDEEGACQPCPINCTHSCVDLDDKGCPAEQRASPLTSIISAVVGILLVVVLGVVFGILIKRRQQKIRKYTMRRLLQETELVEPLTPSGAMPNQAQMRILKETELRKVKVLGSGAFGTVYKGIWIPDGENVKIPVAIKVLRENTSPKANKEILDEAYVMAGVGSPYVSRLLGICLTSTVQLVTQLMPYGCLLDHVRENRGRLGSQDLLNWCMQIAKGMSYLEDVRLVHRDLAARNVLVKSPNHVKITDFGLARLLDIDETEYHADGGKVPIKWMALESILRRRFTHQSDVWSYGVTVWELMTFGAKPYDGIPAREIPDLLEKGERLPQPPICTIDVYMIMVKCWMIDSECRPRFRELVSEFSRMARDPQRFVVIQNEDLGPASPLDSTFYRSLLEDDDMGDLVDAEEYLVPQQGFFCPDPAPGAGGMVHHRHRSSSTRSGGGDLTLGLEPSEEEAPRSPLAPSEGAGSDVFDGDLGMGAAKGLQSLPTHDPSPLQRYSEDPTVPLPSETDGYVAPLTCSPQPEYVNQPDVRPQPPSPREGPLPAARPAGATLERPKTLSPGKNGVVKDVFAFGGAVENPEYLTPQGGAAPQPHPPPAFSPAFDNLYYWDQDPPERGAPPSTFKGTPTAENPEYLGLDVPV
SMILES,viability [1],Her2 level [2],viability [3],viability [4],viability [5],differential viability (reversal) ([6]; H69AR cells + 2 uM doxorubicin),"viability [6, 16]","viability [6, 17]",inhibition [7],inhibition [8],growth inhibition [9],growth inhibition [10],viability increase [11],viability [12],viability [13],inhibition [14],RAM network inhibition [15]
Cc1ccc(CSc2nc3c(c(=O)[nH]2)CCC3)cc1,86.5%,91.5% (inactive),86.5% (inactive),79.7% (inactive),93.1% (inactive),17.8% (inactive),75.2%,93.1%,-0.13% (inactive),2.67% (inactive),-9.96% (inactive),-26.7% (inactive),-0.74% (inactive),105% (inactive),92.9% (inactive),3% (inactive),3.47% (inactive)
CC1(C)Cc2ccccc2C(N)=C1C#N,93.5%,111% (inactive),93.5% (inactive),87.5% (inactive),93.7% (inactive),9.91% (inactive),83.8%,93.7%,4.81% (inactive),-3.11% (inactive),4.29% (inactive),-0.06% (inactive),-0.77% (inactive),89.9% (inactive),91.8% (inactive),0.81% (inactive),0.69% (inactive)
Cc1cc(C)c(C#N)c(SCC(=O)Nc2ccc(S(=O)(=O)Nc3onc(C)c3C)cc2)n1,90.5%,97% (inactive),90.5% (inactive),82.4% (inactive),87.4% (inactive),-9.41% (inactive),96.8%,87.4%,-3.73% (inactive),0.33% (inactive),-1.4% (inactive),7.54% (inactive),-0.72% (inactive),109% (inactive),100% (inactive),1.98% (inactive),2.19% (inactive)
CC1CN(c2c3c(nc4ncnn24)CCCC3)CC(C)O1 (stereo not given),89.5%,88% (inactive),89.5% (inactive),102% (inactive),90.7% (inactive),4.54% (inactive),86.2%,90.7%,-4.87% (inactive),2% (inactive),3.17% (inactive),-4.12% (inactive),-1.41% (inactive),88.9% (inactive),90.8% (inactive),1.57% (inactive),-1.85% (inactive)
CN(C)CCNc1oc(-c2ccccc2F)nc1C#N,93%,94% (inactive),93% (inactive),87.4% (inactive),105% (inactive),14.7% (inactive),90.3%,105%,-4.27% (inactive),3.77% (inactive),-13.7% (inactive),-6.7% (inactive),1.17% (inactive),107% (inactive),107% (inactive),1.36% (inactive),1.9% (inactive)
Cc1nc2ccc(S(=O)(=O)NC(C(=O)N3CCCC3)C(C)C)cc2s1 (stereo not given),88.5%,106% (inactive),88.5% (inactive),111% (inactive),97.3% (inactive),17.8% (inactive),79.5%,97.3%,-1.92% (inactive),-0.5% (inactive),3.5% (inactive),11.5% (inactive),-2.03% (inactive),92.2% (inactive),91.2% (inactive),2.62% (inactive),0.27% (inactive)
COc1ccccc1-c1cc2nc(C)c(CCC(=O)NCc3ccco3)c(C)n2n1,80%,88% (inactive),80% (inactive),88% (inactive),89.9% (inactive),1.59% (inactive),88.3%,89.9%,-2.69% (inactive),0.33% (inactive),-2.34% (inactive),-6.24% (inactive),-3.72% (inactive),97.2% (inactive),98.1% (inactive),1.53% (inactive),4.36% (inactive)
Cc1nnc2n(-c3ccc(Cl)cc3)c(=O)c3c4c(sc3n12)CN(C)CC4,84%,98% (inactive),84% (inactive),103% (inactive),91.6% (inactive),-11.4% (inactive),103%,91.6%,-4.94% (inactive),-4.1% (inactive),-4.76% (inactive),-10.1% (inactive),-1.73% (inactive),112% (inactive),93.1% (inactive),0.945% (inactive),2.13% (inactive)
Cc1nc2ccccc2c2oc(C(=O)NCCN3CCCCC3C)cc12 (stereo not given),81%,94% (inactive),81% (inactive),99.5% (inactive),93.1% (inactive),-6.12% (inactive),99.2%,93.1%,-3.46% (inactive),-3% (inactive),-3.45% (inactive),0.34% (inactive),-2.08% (inactive),66.4% (inactive),70.6% (inactive),1.77% (inactive),-0.67% (inactive)
COc1ccccc1NCN1C(=O)CCC1=O,102%,98% (inactive),102% (inactive),104% (inactive),82.4% (inactive),-20.8% (inactive),103%,82.4%,-7.47% (inactive),2% (inactive),-9.71% (inactive),1.64% (inactive),-0.43% (inactive),102% (inactive),95.5% (inactive),1.98% (inactive),3.27% (inactive)
CCOC(=O)c1[nH]c(C)c(C(=O)NC)c1C,92%,112% (inactive),92% (inactive),89.7% (inactive),98.8% (inactive),13.8% (inactive),85%,98.8%,-0.26% (inactive),-1.17% (inactive),-4.37% (inactive),-10.2% (inactive),-0.95% (inactive),109% (inactive),90.8% (inactive),1.32% (inactive),-1.66% (inactive)
CCCS(=O)(=O)N1CCN(C(=O)c2cccnc2)CC1,97%,98.5% (inactive),97% (inactive),93.1% (inactive),106% (inactive),5.65% (inactive),101%,106%,-0.26% (inactive),-3.77% (inactive),-8.47% (inactive),-15.8% (inactive),1.08% (inactive),101% (inactive),95.2% (inactive),-0.345% (inactive),0.42% (inactive)
CC1CCCN(C(=O)CN2C(=O)c3ccccc3C2=O)C1 (stereo not given),93.5%,104% (inactive),93.5% (inactive),93.8% (inactive),84.8% (inactive),-6.78% (inactive),91.6%,84.8%,-3.59% (inactive),-6.33% (inactive),-15.4% (inactive),-9.79% (inactive),-0.25% (inactive),101% (inactive),98.7% (inactive),1.7% (inactive),0.38% (inactive)
CCOc1ccc(NC2c3ccccc3C(=O)N2Cc2ccco2)cc1 (stereo not given),83.5%,96.5% (inactive),83.5% (inactive),98.7% (inactive),96.2% (inactive),-2.58% (inactive),98.8%,96.2%,5% (inactive),7.83% (inactive),3.67% (inactive),6.9% (inactive),-0.75% (inactive),92.6% (inactive),85.4% (inactive),1.4% (inactive),5.57% (inactive)
COc1ccc(-c2nnc(SCC(=O)NC(C)c3ccccc3)o2)cc1 (stereo not given),94%,102% (inactive),94% (inactive),82% (inactive),100% (inactive),5.95% (inactive),94.4%,100%,1.87% (inactive),2.33% (inactive),-4.83% (inactive),-1.46% (inactive),-3.41% (inactive),90.8% (inactive),89.8% (inactive),1.37% (inactive),6.94% (inactive)
CC(=O)NC(C)C(=O)OCC(=O)Nc1ccc(Br)cc1 (stereo not given),95%,80.5% (inactive),95% (inactive),93.9% (inactive),94.5% (inactive),4.86% (inactive),89.7%,94.5%,0.13% (inactive),-4.17% (inactive),-14.2% (inactive),-18.7% (inactive),0.09% (inactive),99.7% (inactive),100% (inactive),2.33% (inactive),1.92% (inactive)
CCOC(=O)c1ccccc1NC(=O)CSc1nccn1C,89%,94% (inactive),89% (inactive),94% (inactive),108% (inactive),15.5% (inactive),92.7%,108%,0.91% (inactive),-3.44% (inactive),-4.88% (inactive),3.13% (inactive),-1.73% (inactive),102% (inactive),98.2% (inactive),1.55% (inactive),1.28% (inactive)
Cc1cccc(OCc2nc(C#N)c(NCCN(C)C)o2)c1,97%,81.5% (inactive),97% (inactive),79.7% (inactive),84.8% (inactive),-2.44% (inactive),87.3%,84.8%,-2.4% (inactive),-2.46% (inactive),-4.31% (inactive),1.57% (inactive),-3.62% (inactive),102% (inactive),103% (inactive),0.445% (inactive),3.81% (inactive)
CC1CCc2nn(CC(=O)NCc3ccc(F)cc3)cc2C1 (stereo not given),122%,102% (inactive),122% (inactive),79.4% (inactive),89.4% (inactive),-4.28% (inactive),93.6%,89.4%,-0.51% (inactive),-2.33% (inactive),-3.91% (inactive),8.68% (inactive),-2.02% (inactive),86.4% (inactive),87.6% (inactive),-0.73% (inactive),1.16% (inactive)
CCCCN=CC1=C(O)C(C(=O)OC)C(C)(C)CC1=O (stereo not given),79%,93.5% (inactive),79% (inactive),104% (inactive),91.4% (inactive),4.54% (inactive),86.9%,91.4%,1.03% (inactive),25.8% (inactive),-1.01% (inactive),-5.23% (inactive),-0.63% (inactive),93.8% (inactive),93.9% (inactive),0.72% (inactive),1.5% (inactive)
